Screens: PubChem BioAssay, National Center for Advancing Translational Sciences (NCATS)
USP2a block: inhibitors of human ubiquitin-specific protease USP2a | O75604 | USP2 core, Ub-CHOP2 coupled fluorogenic reporter, 485/531 | Potency, µM (titrated, usually from 38.3 µM), inactives show at the highest dose activity change, negative = inhibition, actives largely listed as inhibitors | 330,000 compounds, 0.01% hits;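 note: plate controls were DMSO wells for no effect and full inhibition by NEM control for full effect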
Target sequence (O75604 whole entry, looked up): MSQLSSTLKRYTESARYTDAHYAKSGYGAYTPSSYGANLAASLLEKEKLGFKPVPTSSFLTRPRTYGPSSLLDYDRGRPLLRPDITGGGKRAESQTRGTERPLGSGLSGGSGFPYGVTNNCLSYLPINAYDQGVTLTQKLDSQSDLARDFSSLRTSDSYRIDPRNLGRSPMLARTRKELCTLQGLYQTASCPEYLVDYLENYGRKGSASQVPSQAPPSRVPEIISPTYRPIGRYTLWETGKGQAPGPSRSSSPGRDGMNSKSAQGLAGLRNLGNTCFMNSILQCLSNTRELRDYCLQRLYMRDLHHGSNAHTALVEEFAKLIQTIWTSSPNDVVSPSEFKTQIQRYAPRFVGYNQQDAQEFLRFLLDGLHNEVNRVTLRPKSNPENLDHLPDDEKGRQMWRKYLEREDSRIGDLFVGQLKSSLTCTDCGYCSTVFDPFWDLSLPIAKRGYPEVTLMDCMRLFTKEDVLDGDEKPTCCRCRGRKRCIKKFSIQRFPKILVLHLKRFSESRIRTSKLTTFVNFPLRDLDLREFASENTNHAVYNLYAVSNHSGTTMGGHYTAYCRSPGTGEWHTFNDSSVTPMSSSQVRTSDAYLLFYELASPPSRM
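USP2 core (10nM final) preincubated 30min RT with compound in 20mM Tris-HCl pH 8.0, 2mM CaCl2, 2mM beta-mercaptoethanol, 0.05% CHAPS; 25nM Ub-CHOP2 plus 25nM reporter substrate added, fluorescence (Ex485/Em531) read after 60min.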
RGS4 inhibitor: human RGS4 inhibition. Potency, µM (series often up to 114 µM), for the others: top-dose activity change, negative = inhibition, most hits filed as inhibitors. Transcreener GDP fluorescence polarization, RGS4-accelerated GTP hydrolysis. 390,000 compounds, 0.039% hits; note: nearly all actives have a fitted effect of over 75% in size
Target sequence (P49798 whole entry, looked up): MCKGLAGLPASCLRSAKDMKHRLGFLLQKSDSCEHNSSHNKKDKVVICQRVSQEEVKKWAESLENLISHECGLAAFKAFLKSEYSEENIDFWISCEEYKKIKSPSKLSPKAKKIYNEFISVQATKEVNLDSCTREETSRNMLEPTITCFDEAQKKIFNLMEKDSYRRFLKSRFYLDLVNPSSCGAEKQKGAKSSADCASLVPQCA
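MLSMR compounds (23 nl, pin-transferred) preincubated 10 min at room temperature with a 500nM (2x) first reagent, then RGS4 at 900nM (2x) plus Transcreener GDP mix added; fluorescence polarization (620/688 nm) read before and after 90 min at 30 °C.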
rTrxR1 inhibitor: inhibitors of rat thioredoxin reductase 1 | Potency, µM (titrated, usually from 114 µM), for inactives: at the highest dose activity change, negative = inhibition, actives largely listed as inhibitors | O89049 | 390,000 compounds, 1% hits | recombinant rTrxR1, NADPH fluorescence consumption, selenite substrate; note: nearly all actives have a fitted effect of over 65% in size
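Rat TrxR1 (90 nM in the dispensed reagent) was pre-reduced with 400 uM NADPH for 5 min at room temperature, then incubated with compound for 15 min. After 400 uM selenite was added, NADPH fluorescence (Ex 340/Em 450 nm) was followed for 8 min.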
GALK inh: galactokinase (human) inhibition | 270,000 compounds, 0.007% hits | Purified GALK, Kinase-Glo residual ATP luminescence | Potency, µM (top dose mostly 57.5 µM), for the others: top-dose activity change, negative = inhibition, usual class: inhibitors | P51570 | AID 1868
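Human GALK (5 nM) with 35 uM ATP and 100 uM galactose in 20 mM HEPES pH 8.0, 5 mM MgCl2, 60 mM NaCl, 1 mM DTT, 0.01% BSA. After 1 h at room temperature, leftover ATP was read by Kinase-Glo Plus luminescence.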
TrxR1 substrate: is turned over as a substrate by rat TrxR1. purified TrxR1 substrate turnover, NADPH consumption readout. AID 588456. O89049. 390,000 compounds, 0.01% hits. Potency, µM (titrated, usually from 114 µM), for the others: top-dose activity change, negative = substrate turnover; note: nearly all actives have a fitted effect of over 50% in size
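Rat TrxR1, dispensed at 90 nM, was prereduced with 400 uM NADPH (final) for 5 min at ~22 deg C, then incubated with compound 15 min before 400 uM selenite. A first-read NADPH fluorescence drop versus no-compound background flagged substrates.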
Eya2 phos inh: Eya2 (human) phosphatase inhibition. O00167. recombinant Eya2, OMFP fluorescence dephosphorylation (OMFP is methylfluorescein phosphate). Potency, µM (titrated, usually from 76.9 µM), inactives show top-dose activity, negative = inhibition, actives largely listed as inhibitors. 330,000 compounds, 0.006% hits
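Eya2 protein (added as 0.2 uM solution) was preincubated with compound for 10 min at ambient temperature in 50 mM HEPES pH 7.5, 50 mM NaCl, 5 uM MgCl2, 0.05% BSA, 1 mM DTT. OMFP (added at 50 uM) then reacted 10 min; fluorescence read at 485/525 nm.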
* marks the source's active call; other numbers are inactive results; i = inactive; ? = inconclusive; · = not tested or not shown; ! = a repeat was not active; [ ] = another dose, or the depositor's remark. Sampled rows, rich in hits. Any-hit rate of the full collection: about 1%. Calls come from the whole dose curve; as a rule, active = well fitted curve in the direction sought with a large enough effect; inconclusive = small, poorly fitted or top-dose-only effect, or another doubt; inactive = no such curve, though single readings can be large; an effect the other way counts as inactive or inconclusive. Unless noted, % is set by controls: 0 for no effect and ±100 for the full control effect; potency is the fitted concentration of half-maximal effect.

SMILES	USP2a block	RGS4 inhibitor	rTrxR1 inhibitor	GALK inh	TrxR1 substrate	Eya2 phos inh
O=C(c1cc(-c2ccco2)on1)N1CCc2ccccc2C1	?	-11.6%	31.6µM*	1.0%	-8.1%	-6.9%
Oc1ccc(CNCc2ccc3c(c2)OCO3)c2cccnc12	-6.0%	·	·	·	·	2.2%
O=C(CCC(=O)Nc1ccc(Cl)cc1Cl)N/N=C/c1ccc([N+](=O)[O-])o1	3.5%	-37.2%	11.2µM*	9.5%	-5.4%	-1.4%
CC1(C)CC(=O)C(C(c2ccc(F)cc2)C2C(=O)CC(C)(C)CC2=O)C(=O)C1	-0.8%	-17.8%	4.3%[57.1 µM]	0.9%	-5.1%[57.1 µM]	3.7%
Nc1cccc2cccnc12	·	·	22.6%[0.0914 µM]	·	1.6%	·
C=C1C[C@@]23CC[C@H]4[C@@](C)(CCC[C@@]4(C)C(=O)O)[C@@H]2CC[C@]1(O)C3	·	5.3%[56.9 µM]	10.2%[57.1 µM]	·	6.5%[57.1 µM]	7.4%
O=S(=O)(Nc1cc(Sc2cccc3cccnc23)c(O)c2ccccc12)c1ccc(F)cc1	-7.8%	?	22.4µM*	-0.1%	-13.7%	0.6%
O=C1C[C@H]2C=CCc3cccc(c32)CN1Cc1ccc(Cl)cc1	·	·	15.2%	·	-2.8%	·
O=C(Nc1ncccn1)c1cc([N+](=O)[O-])cc([N+](=O)[O-])c1	3.4%	-26.4%	-6.1%	1.6%	-11.0%	1.3%
CCOC(=O)C1Nc2ccc(C)cc2C2C=CCC12 (stereo not drawn)	·	?	5.62µM*	·	8.6%[57.1 µM]	·
CSc1nnc(N2C(=O)C(O)=C(C(=O)c3ccco3)C2c2ccccc2)s1 (stereo not drawn)	5.0%	-30.2%	?	-4.5%	-13.6%	12.9%
O=C(/C(Br)=C/Nc1cc(Cl)ccc1Cl)C(F)(F)F	3.6%	-17.3%	39.8µM*	0.2%	-7.2%	-11.7%
C[C@H](CCC(=O)O)C1CC[C@H]2C3CC[C@@H]4C[C@H](O)CC[C@]4(C)C3C[C@H](O)[C@]12C (stereo partly drawn)	·	400.0%[56.9 µM]	·	·	·	·
CCN1c2ccccc2NC2C1C(C(C)=O)C(=O)N2c1ccc(Cl)cc1 (stereo not drawn)	-6.1%	-36.6%	-25.0%	2.2%	-9.0%	22.4%
CCc1ccccc1NC(=O)c1c(NC(=O)c2ccccc2)sc2c1CCCC2	·	1.5%	89.1µM*	·	81.4%	·
Cc1c(Br)cnc2ccccc12	·	·	?	·	-16.3%	·
O=C1C=C(O)c2cccc(O)c2C1=O	?	-20.7%	-0.6%	3.5%	-3.6%	9.3%
Cc1csc(N/N=C/c2ccc(O)c([N+](=O)[O-])c2)n1	1.2%	?	28.2µM*	5.1%	-23.2%	15.6%
Cc1csc(/C(=N/OC(=O)c2ccco2)C(N)=O)n1	4.0%	-0.2%	11.2µM*	1.9%	4.7%	-11.7%
O=C(N/N=C/c1ccc([N+](=O)[O-])o1)c1ccc(O)cc1	-1.2%	-9.0%	20µM*	-1.0%	-2.5%	-0.2%
O=C(C[n+]1c2ccccc2cc2ccccc21)c1ccc(F)cc1	·	·	-23.8%	·	8.1%	·
Cc1ccc(Cn2c(=S)[nH]c3ccc(N4CCOCC4)cc3c2=O)o1	-0.1%	?	4.47µM*	-1.2%	4.8%	-0.6%
CCOC(=O)CCCCC(=O)c1[nH]c(=O)[nH]c1CSc1nc(C)cc(C)n1	-1.2%	-19.5%	5.3%[57.1 µM]	1.1%	-2.4%[57.1 µM]	31.8%[15.4 µM]
Cc1ccccc1OCC(=O)Nc1cc(C)c(O)c(-c2nc3ccccc3o2)c1	·	·	24.6%	·	8.8%	·
Cc1ccnc(NC(c2cc(C)ccc2O)c2ccc3cccnc3c2O)c1 (stereo not drawn)	·	?	5.01µM*	·	3.0%	·
SMILES	USP2a block	RGS4 inhibitor	rTrxR1 inhibitor	GALK inh	TrxR1 substrate	Eya2 phos inh
O=C(Nc1ccc(Cl)cn1)c1cnn2c1NC(=C1CC1)C=C2C(F)F	·	·	-6.5%	·	5.7%	·
CC(=O)Nc1ccc(-c2nc3ccc(NC(C)=O)cc3o2)cc1	1.0%	-6.9%	50.1µM*	0.5%	467.8%	4.4%
CCCOc1ccccc1NC(=O)/C=C/C(N)=O	0.1%	-17.5%	12.6µM*	4.5%	7.7%	11.2%
Cc1c(Cl)cnc(NC(=O)COC(=O)C(NC(=O)c2ccco2)C(C)C)c1Cl (stereo not drawn)	-0.3%	-6.0%	50.1µM*	-0.6%	1.4%	-5.0%
CCOc1ccc(C(C)=O)cc1N1C(=O)C2C3C=CC(O3)C2C1=O (stereo not drawn)	2.0%	?	3.16µM*	-3.2%	6.9%	16.1%
CCOC(=O)C1=C(C)NC(=S)NC1c1ccc(-c2cccc(Cl)c2C)o1 (stereo not drawn)	0.0%	?	22.4µM*	2.8%	8.8%	1.6%
COc1cc(NC(=O)CSc2ccc(-c3ccco3)nn2)cc(OC)c1	2.6%	?	35.5µM*	-4.4%	2.4%	7.5%
O/N=C(/C[n+]1csc2ccccc21)c1ccccc1	·	·	20.6%	·	-7.6%	·
CCCCNC(=O)C(CC)n1c(SCc2cccc(F)c2)nc2ccncc21 (stereo not drawn)	·	-23.1%	11.3%	·	1.5%	·
N#C/C(=C\c1ccc(N2CCOCC2)o1)c1ccccc1	-0.7%	?	3.55µM*	4.7%	-3.4%	-15.5%
CN1C(=O)C(O)(CC(=O)/C=C/c2ccco2)c2cc(Br)ccc21 (stereo not drawn)	0.9%	6.4%[11.4 µM]	15.8µM*	6.2%	-10.7%	-2.4%
CN(C)c1c(Cl)cc(/C=C/c2ccnc3ccccc23)cc1Br	·	·	-7.1%	·	3.1%	·
O=C(Nc1ccc(C(=O)N2CCCCC2)cc1)c1ccc(Br)cc1	0.8%	-39.2%	6.2%	1.4%	-0.4%	24.1%
CCOc1ccc(-c2nc(S(=O)(=O)c3ccccc3)c(N3CCC(C(N)=O)CC3)o2)cc1	0.7%	-2.2%	44.7µM*	-2.3%	-5.6%	-7.4%
O=C1/C(=C/c2ccco2)CCc2ccccc21	1.3%	-21.2%	-6.6%	·	-10.3%	-2.2%
CC[C@H](NC(C)C)[C@H](O)c1ccc(O)c2[nH]c(=O)ccc12	·	23.8µM*!	·	·	·	·
CC=C1COC(C(=O)NCCOCCO)(C(F)(F)F)C=C1C=C(C)C (stereo not drawn)	·	-34.2%	3.55µM*	·	5.3%	·
CN(C)/N=C/c1ccc(Sc2ccc([N+](=O)[O-])cc2[N+](=O)[O-])o1	2.2%	?	50.1µM*	0.0%	-5.0%	-6.6%
S=c1[nH]nc(-c2ccccc2)n1/N=C/C=C/c1ccco1	1.6%	-45.9%	-34.2%	-0.8%	-13.0%	5.5%
